# Data: the supplement of paper PMC6658780
# Where a name gives a salt, the structure may show the parent alone. ± gives the standard deviation of the averaged measurements.
# System: Escherichia coli ATCC BAA-2469
# Assay: percent growth inhibition of drug + antibiotic vs DMSO control; higher = more growth inhibition
# Details: antibiotic (0.125x MIC): ciprofloxacin; 7 µM
# Procedure: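 Prestwick drugs tested at 20 uM and 7 uM with an antibiotic at 0.125x MIC (16 mg/L when MIC >128 mg/L) against E. coli ATCC BAA-2469 (NDM-1) in CAMHB, 384-well plates, duplicate runs. Percent growth inhibition was computed from OD600 (24 h minus 0 h) relative to DMSO wells. Drug + DMSO-only wells are also given. […]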
row,Compound,percent growth inhibition
1,NCC1(CC(=O)O)CCCCC1 [Gabapentin],4.43 ± 4.2%
2,O=C([O-])c1ccccc1-c1c2cc(Br)c(=O)cc-2oc2[c]([Hg+])c([O-])c(Br)cc12.[Na+].[Na+].[OH-] [Merbromin],0.00817 ± 2.1%

# Same assay, conditions: antibiotic (0.125x MIC): ciprofloxacin; 20 µM
row,Compound,percent growth inhibition
1,NCC1(CC(=O)O)CCCCC1 [Gabapentin],9.67 ± 14%

# Same assay, conditions: antibiotic (0.125x MIC): gentamicin; 7 µM
row,Compound,percent growth inhibition
1,O=C(CCCN1CCC2(CC1)C(=O)NCN2c1ccccc1)c1ccc(F)cc1 [Spiperone],7.21 ± 1%
2,C[C@]12CC[C@H](O)C[C@@H]1CC[C@@H]1[C@@H]2CC[C@]2(C)C(=O)CC[C@@H]12 [Epiandrosterone],0.433 ± 1.2%

# Same assay, conditions: antibiotic (0.125x MIC): meropenem; 7 µM
row,Compound,percent growth inhibition
1,NCC1(CC(=O)O)CCCCC1 [Gabapentin],-2.95 ± 1.7%
2,O=C([O-])c1ccccc1-c1c2cc(Br)c(=O)cc-2oc2[c]([Hg+])c([O-])c(Br)cc12.[Na+].[Na+].[OH-] [Merbromin],0.439 ± 4%

# Same assay, conditions: antibiotic (0.125x MIC): meropenem; 20 µM
row,Compound,percent growth inhibition
1,CN1[C@@H]2CC[C@H]1C[C@@H](OC(=O)C(CO)c1ccccc1)C2 (some centres undefined) [Atropine sulfate monohydrate],0.268 ± 1.2%
2,Oc1cc(Cl)ccc1Oc1ccc(Cl)cc1Cl [Triclosan],97 ± 4.5%
